# The whole screen tested about 66,000 compounds, of which about 960 (1.5%) showed an effect of 50% or more. Only a selection was taken, and strong results are over-represented in it overall.
# Test system: Trypanosoma brucei
# Test: Trypanosoma brucei 72 hour study
# Format: functional, organism-based
# Set-up: scale not given: in the data most compounds retested in dose-response had high values
structure (smiles),measurement,setting,value
Cl.O=C(NCCn1nc(C2CCNC2)c2cccnc21)C1CCC1 (centres undefined),Percent Effect,"30.3 µM, […]",-2.901%
Cc1cc(C)c2c(N3CCN(C(=O)N(C)C)CC3)ncnc2n1,Percent Effect,"30 µM, 30.03 µM",-10.57%
O=C(c1cccnc1)C1CCCN(c2nnc(C3CC3)o2)C1 (centres undefined),Percent Effect,"30 µM, 30.03 µM",-35.25%
O=C(c1cccc(Cl)c1)C1CCCN(c2nnc(C3CCC3)o2)C1 (centres undefined),Percent Effect,"30 µM, 30.03 µM",75.84%
Cc1nnc(N2CCCC(C(=O)c3cccc(Cl)c3)C2)o1 (centres undefined),Percent Effect,"30 µM, 30.03 µM",-2.386%
NCCn1cc(C(=O)N2CCCCCC2c2ccco2)nn1 (centres undefined),Percent Effect,"30 µM, 30.03 µM",-18.67%
Oc1cc(-c2nccs2)nc(C2CCN(Cc3cccs3)CC2)n1,Percent Effect,"30.3 µM, […]",-16.93%
Oc1cc(C2CCCCN2Cc2cccs2)nc(-c2ccncc2)n1 (centres undefined),Percent Effect,"30.3 µM, […]",-2.917%
Oc1cc(C2CCCCN2Cc2cccs2)nc(-c2ccccn2)n1 (centres undefined),Percent Effect,"30.3 µM, […]",99.61%
Oc1cc(C2CCCN(Cc3cccs3)C2)nc(-c2ccccn2)n1 (centres undefined),Percent Effect,"30.3 µM, […]",100.2%
Oc1cc(C2CCCCN2Cc2ccsc2)nc(-c2ccncc2)n1 (centres undefined),Percent Effect,"30.3 µM, […]",-12.11%
Cn1ncc2ccc(C3CCCN(Cc4cccs4)C3)nc21 (centres undefined),Percent Effect,"30.3 µM, […]",11.55%
O=C(CCn1cc(Cl)cn1)Nc1ccc2c(c1)OCCO2,Percent Effect,"30 µM, 30.03 µM",-17.81%
CN(C)c1ccc(C(=O)N2CCCN(C3CCCCC3)CC2)cn1,Percent Effect,"30.3 µM, […]",-15.89%
Cc1ccc(Cc2cnc(C3CCNCC3)cn2)cc1.Cl,Percent Effect,"30.3 µM, […]",-22.29%
O=S(=O)(NCC(c1ccsc1)N1CCCCCC1)c1cccs1 (centres undefined),Percent Effect,"30 µM, 30.03 µM",-20.18%
Oc1nc(N2CCOCC2)nc2c1CCN(Cc1cccc(F)c1)CC2,Percent Effect,"30.3 µM, […]",-14.28%
Oc1nc(N2CCOCC2)nc2c1CCN(Cc1ccccc1)CC2,Percent Effect,"30.3 µM, […]",-21.1%
Oc1nc(N2CCOCC2)nc2c1CCN(Cc1ccc(F)cc1)CC2,Percent Effect,"30.3 µM, […]",100.3%
CC(C)c1nc(CCN(C)c2nccc(N3CCCC(O)C3)n2)no1 (centres undefined),Percent Effect,"30.3 µM, […]",3.693%
Cc1cc(C(=O)N2CC[C@H]3[C@H]2CCN3S(C)(=O)=O)c(C)o1,Percent Effect,"30.3 µM, […]",-71.76%
Cc1oncc1C(=O)N1CC[C@H]2[C@H]1CCN2S(C)(=O)=O,Percent Effect,"30.3 µM, […]",97.42%
Cc1oncc1C(=O)N1CC[C@H]2[C@@H]1CCC(=O)N2CC1CC1,Percent Effect,"30.3 µM, […]",-43.42%
Cc1cccc(CN2CCC3(CC2)CC(c2cccnc2)C(=O)N3C)n1.O=C(O)C(F)(F)F.O=C(O)C(F)(F)F (centres undefined),Percent Effect,"30.3 µM, […]",-33.95%
COCC(=O)N1CCC2(CC1)COCCN2Cc1ccc(F)cc1.O=C(O)C(F)(F)F,Percent Effect,"30 µM, 30.03 µM",14.27%
Cc1nc(CC2CCN(Cc3ccc(CCC(C)(C)O)cc3)CC2)no1,Percent Effect,"30.3 µM, […]",-0.2557%
Cc1noc2nc(C3CCN(CC4CCCCC4)CC3)cc(C(F)F)c12.Cl,Percent Effect,"30.3 µM, […]",30.15%
CCn1nc(C)c2ccn(CC(=O)NCCCOC)c(=O)c21,Percent Effect,"30 µM, 30.03 µM",9.008%
O=C(c1ccncn1)N1C[C@H]2CCC[C@@]2(COCC2CCOCC2)C1,Percent Effect,"30 µM, 30.03 µM",54.31%
O=C(c1cccs1)N1C[C@H]2CCC[C@@]2(COCC2CCOCC2)C1,Percent Effect,"30 µM, 30.03 µM",13.05%
O=C(O)C(F)(F)F.O=C(c1ccccn1)N1C[C@H]2CCC[C@@]2(COCC2CCOCC2)C1,Percent Effect,"30 µM, 30.03 µM",14.59%
Cc1ccsc1C(=O)N1CCCN(Cc2cscn2)CC1,Percent Effect,10 µM,-20.65%
CN(C)C(=O)[C@H]1CCS(=O)(=O)[C@@H]2CN(c3ncccn3)C[C@H]12,Percent Effect,"30.3 µM, […]",-0.441%
COc1ccnc(N2CCN(C(=O)Cc3ccc(C#N)cc3)CC2)n1,Percent Effect,"30 µM, 30.03 µM",4.593%
Cc1nc(CC(=O)N2CCCN(c3ccc(C#N)cc3)CC2)cs1,Percent Effect,"30 µM, 30.03 µM",7.071%
COc1ccc(CC(=O)N2CCCN(c3ccc(C#N)cc3)CC2)cc1,Percent Effect,"30 µM, 30.03 µM",55.65%
CN1C[C@]2(CC[C@@H](C(=O)N3CCOCC3)CC2)Oc2ccccc2C1=O,Percent Effect,"30.3 µM, […]",-18.99%
Cc1ccc2[nH]c(C(=O)N3CCC4(CC3)C(=O)NCCN4C)nc2c1,Percent Effect,"30 µM, 30.03 µM",74.91%
CN1CCNC(=O)C12CCN(C(=O)c1ccc3[nH]c(=O)[nH]c3c1)CC2,Percent Effect,"30 µM, 30.03 µM",29.1%
Cc1ccc(C(=O)N2CCC3(CC2)C(=O)NCCN3C)cc1O,Percent Effect,"30 µM, 30.03 µM",-5.883%
Cn1cc(C(=O)NCc2cn3c(n2)CN(CC2CCCC2)CC3)cn1.O=C(O)C(F)(F)F.O=C(O)C(F)(F)F,Percent Effect,"30 µM, 30.03 µM",-33.28%
Cc1nc(CO[C@@H]2CN(Cc3cccs3)[C@@H]3COC[C@@H]32)cs1.O=C(O)C(F)(F)F,Percent Effect,"30 µM, 30.03 µM",-14.66%
Cc1cc(S(C)(=O)=O)c(C)c(S(=O)(=O)N2CCCC(C)C2)c1 (centres undefined),Percent Effect,"30 µM, 30.03 µM",0.7387%
O=C(O)C(F)(F)F.O=C1COC2(CCN(CC3CC3)CC2)CN1c1cncnc1,Percent Effect,"30 µM, 30.03 µM",-12.06%
CS(=O)(=O)CCC(=O)NC(Cc1ccccc1)C1CC1 (centres undefined),Percent Effect,"30.3 µM, […]",70.04%
CN(CC(=O)NC(Cc1ccccc1)C1CCCC1)S(C)(=O)=O (centres undefined),Percent Effect,"30.3 µM, […]",62.9%
CS(=O)(=O)CCC(=O)NC1CC(c2ccccc2Cl)C1 (centres undefined),Percent Effect,"30 µM, 30.03 µM",-26.6%
Cc1ccc(CC(NC(=O)CCS(C)(=O)=O)c2ccccn2)cc1 (centres undefined),Percent Effect,"30 µM, 30.03 µM",-49.38%
CS(=O)(=O)NCC(=O)NC(Cc1ccccc1)C1CCCC1 (centres undefined),Percent Effect,"30.3 µM, […]",-60.62%
Cc1c(NC(=O)CN(C)S(C)(=O)=O)cccc1OC1CCCC1,Percent Effect,"30 µM, 30.03 µM",-55.36%
CNc1nc(C)c(C(=O)N2C[C@H]3CC[C@@H]2CN(c2cnccn2)C3)s1,Percent Effect,"30 µM, 30.03 µM",-23.46%
CC1CN(C)CCN1C(=O)c1cnn(-c2cccc(Cl)c2)c1 (centres undefined),Percent Effect,"30.3 µM, […]",-22.44%
same,Percent Effect,"10 mM, 10 mM as filed; unlikely as a test dose",-40.4%
COCC1CC2(CCN(Cc3ccoc3)CC2)CN1C(C)C.O=C(O)C(F)(F)F.O=C(O)C(F)(F)F (centres undefined),Percent Effect,"30 µM, 30.03 µM",26.61%
CCN(CC)C(=O)CN1CCc2nc(C3CCNCC3)nc(NC)c2C1.Cl,Percent Effect,"30.3 µM, […]",-15.23%
CCC(=O)Nc1ccc2c(c1)C1(CCOCC1)CN2CCOC.O=C(O)C(F)(F)F,Percent Effect,"30.3 µM, […]",-49.74%
CN(Cc1ccccc1F)C(=O)Cn1cc(NC(=O)C(C)(C)C)cn1,Percent Effect,"30.3 µM, […]",-0.06216%
CC(C)NC(=O)N1CCN(CC2CC2)CC2(CNC(=O)C2)C1.O=C(O)C(F)(F)F (centres undefined),Percent Effect,"30 µM, 30.03 µM",-4.336%
COc1ccccc1C1(CNCc2ccc(C#N)cc2)CCOCC1,Percent Effect,"30.3 µM, […]",29.93%
COc1ccccc1C1(CNCc2cccc(C#N)c2)CCOCC1,Percent Effect,"30.3 µM, […]",67.18%
COc1ccccc1C1(CNCc2cccc(O)c2)CCOCC1,Percent Effect,"30.3 µM, […]",15.56%
CC(=O)Nc1ccc(Oc2cc(C)nc(C3CCCNC3)c2)cc1.Cl (centres undefined),Percent Effect,"30.3 µM, […]",-25.31%
Cc1cc(Oc2ccc(NC(=O)C3CC3)cc2)cc(C2CCNCC2)n1.Cl,Percent Effect,"30.3 µM, […]",99.81%
CC(=O)Nc1ccc(Oc2cc(C)nc(C3CCNCC3)c2)cc1.Cl,Percent Effect,"30.3 µM, […]",0.5571%
COCC(=O)N1CCC(Nc2ccnc3ccc(Cl)cc23)CC1,Percent Effect,"30.3 µM, […]",-10.12%
NC(=O)CN1CCC(Nc2ccnc3ccc(Cl)cc23)CC1,Percent Effect,"30.3 µM, […]",62.45%
CS(=O)(=O)N1CCC(Nc2ccnc3ccc(Cl)cc23)CC1,Percent Effect,"30.3 µM, […]",-667%
O=C1N(Cc2ccc(F)c(F)c2)CCCC1(O)CNCC1CCCCC1 (centres undefined),Percent Effect,"30 µM, 30.03 µM",-26.1%
CC(NC(=O)CCC(C)(C)C)C(=O)Nc1ccc(-n2cncn2)cc1 (centres undefined),Percent Effect,"30 µM, 30.03 µM",-4.525%
O=C1N(Cc2ccc(F)c(F)c2)CCCC12CCN(C1CCCCC1)C2 (centres undefined),Percent Effect,"30 µM, 30.03 µM",6.711%
O=C1N(Cc2ccc(F)c(F)c2)CCCC12CCN(C1CCCC1)C2 (centres undefined),Percent Effect,"30 µM, 30.03 µM",-86.64%
O=C1N(Cc2ccc(F)c(F)c2)CCCC12CCN(C1CCSCC1)C2 (centres undefined),Percent Effect,"30 µM, 30.03 µM",50.02%
COCCNC(=O)[C@@]12CCO[C@@H]1CCN(Cc1ccc(OC)cc1)C2.O=C(O)C(F)(F)F,Percent Effect,"30 µM, 30.03 µM",7.509%
CS(=O)(=O)c1ccc(CN2C[C@H]3CC[C@@H]2CN(c2ncccn2)C3)cc1,Percent Effect,"30 µM, 30.03 µM",-59.99%
CN(C)CCn1ccnc1C1CCN(c2cc(N)nc(N)n2)CC1,Percent Effect,"30 µM, 30.03 µM",1.166%
Cc1ccc(C#N)c(N2CCC(c3nccn3CCN(C)C)CC2)n1,Percent Effect,"30 µM, 30.03 µM",57.26%
Cc1ccc(C#N)c(N2CCC(c3nccn3Cc3cscn3)CC2)n1,Percent Effect,"30 µM, 30.03 µM",31.21%
O=C1C[C@H]2CC[C@@H](CN1)N2C(=O)CCc1ccc2c(c1)OCO2,Percent Effect,"30.3 µM, […]",6.652%
COc1ccc(C2=CCN(C(=O)C3CCN(C)C(=O)C3)CC2)cc1 (centres undefined),Percent Effect,"30 µM, 30.03 µM",57.6%
COc1ccc(C2=CCN(C(=O)C3CCC3)CC2)cc1,Percent Effect,"30.3 µM, […]",-20.1%
Cc1ccc(C2=CCN(C(=O)C3CCN(C)C(=O)C3)CC2)cc1 (centres undefined),Percent Effect,"30.3 µM, […]",-12.11%
CC(C)OCCCN(Cc1ccncc1)Cc1cccc(F)c1.Cl,Percent Effect,"30.3 µM, […]",-29.62%
Cc1ccccc1C1(C(=O)NCCN2CCC(C)CC2)CCOCC1,Percent Effect,"30.3 µM, […]",1.423%
COc1ccccc1C1(CNc2snc(Cl)c2C#N)CCOCC1,Percent Effect,"30.3 µM, […]",0.1302%
COc1ccccc1C1(CNc2snc(Cl)c2C#N)CCCC1,Percent Effect,"30.3 µM, […]",35.81%
N#Cc1c(Cl)nsc1NCC1(c2ccccc2)CCC1,Percent Effect,"30.3 µM, […]",100.1%
Cc1cccc(N2CCc3ncc(CNc4ccccn4)n3CC2)n1.O=C(O)C(F)(F)F.O=C(O)C(F)(F)F,Percent Effect,"30.3 µM, […]",-45.99%
Cl.NCC(=O)N1CCCC1c1nccnc1Nc1ncccn1 (centres undefined),Percent Effect,"30.3 µM, […]",-17.2%
C=C(C)CN1CCN(Cc2cnc(-c3ccc(OC)cc3)nc2)CC1.O=C(O)CC(O)(CC(=O)O)C(=O)O,Percent Effect,"30.3 µM, […]",2.32%
Cc1ccc(N[C@@H]2CN(Cc3cc(C)on3)C[C@@H]3CCCO[C@@H]32)nn1.O=C(O)C(F)(F)F.O=C(O)C(F)(F)F,Percent Effect,"30.3 µM, […]",-34.05%
Cc1noc(CNc2c(N3CCCC3)cccc2N2CCCC2)n1,Percent Effect,"30.3 µM, […]",-1.503%
Cc1noc(C)c1CNc1c(N2CCCC2)cccc1N1CCCC1,Percent Effect,"30.3 µM, […]",99.93%
COc1ccccc1N1CCC(NCc2c(C)noc2C)C1 (centres undefined),Percent Effect,"30 µM, 30.03 µM",-20.42%
O=C(NCc1ccco1)[C@@H]1CCO[C@@H]2CCN(C3CCOCC3)C[C@H]21.O=C(O)C(F)(F)F,Percent Effect,"30 µM, 30.03 µM",-32.7%

# From ChEMBL document CHEMBL3988442, “University of Dundee, Small-Polar-MMV Screening Library” (2021)
